Most compounds without a hit are left out; they make up all but 3.6% or so of the library.
IMPase Li inh – cell-permeable IMPase inhibitors with lithium potentiation; CHO-M1 cells, IP1 TR-FRET (IP-One), carbachol + lithium; Potency, µM (top dose mostly 59.4 µM), inactives show at the highest dose activity, negative = IMPase inhibition, hits mostly inhibitors; 210,000 compounds, 0.35% hits; AID 1457;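 note: IP1 builds up when IMPase is blocked and the TR-FRET signal falls; plate controls were basal vehicle for no effect and high inhibitor control for full effect; nearly all actives have a fitted effect of over 50% in size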
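Readout is a homogeneous TR-FRET IP1 immunoassay (Ex 320, Em 665 and 620), where raised cytosolic IP1 lowers signal. Cells were CHO-M1 treated 30 min at 37C with test compounds plus a little lithium; AC50 values came from Hill-equation fitting.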
Sfp PPTase inh – Sfp phosphopantetheinyl transferase inhibition; Biochemical Sfp PPTase activity, qHTS; Potency, µM, for the others: largest response in the series, negative = inhibition, usual class: inhibitors; 310,000 compounds, 3.5% hits;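 note: the enzyme is Sfp with the accession as filed and its product quenches rhodamine fluorescence; 0% = enzyme reaction without inhibitor and -100% = no enzyme wells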
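Reaction rates are the 30-min fluorescence difference (ex 525, em 598 nm) in wells containing 15 nM Sfp, 5 uM rhodamine-CoA and 12.5 uM BHQ-2-YbbR at pH 7.6 with 10 mM MgCl2.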
JMJD2E inh – blocks human JMJD2E demethylase activity; Potency, µM (series often up to 57.1 µM), inactives show at the highest dose activity change, negative = inhibition, most hits filed as inhibitors; JMJD2E catalytic domain, FDH-coupled NADH fluorescence (FDH is formaldehyde dehydrogenase); 230,000 compounds, 1.6% hits; AID 2147; B2RXH2; active = well fitted inhibition curve with a large enough effect, not every such curve was filed as active; inconclusive = small, poorly fitted or top-dose-only effect, or another doubt; inactive = no such curve, though single readings can be large or run the other way;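 note: 0% = wells with enzyme and -100% = buffer wells without enzyme; nearly all actives have a fitted effect of over 50% in size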
Epigenetic reg – regulators of epigenetic silencing causing reporter derepression in mouse cells | murine LDR cells, GFP reporter derepression, 30 h | Potency, µM (highest dose often 53.9 µM), for the others: top-dose GFP activation, hits mostly activators | 280,000 compounds, 0.2% hits | AID 1865; note: % of control where 0% means no effect; nearly all actives have a fitted effect of over 60% in size
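GFP-positive cell count by laser-scanning cytometry (objects 20–120 um) after 30 h, 37 C compound exposure of murine LDR cells; reporter is CMV-GFP integrated at a silenced locus, inducible by HDAC or DNMT inhibitors.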
NPSR antag – antagonists of human neuropeptide S receptor cAMP signaling. Q6W5P4. CHO-NPSR cells, cAMP TR-FRET, antagonist mode. Potency, µM (highest dose often 38.3 µM), for the others: at the highest dose activity change, negative = inhibition, hits mostly inhibitors. 220,000 compounds, 1% hits. AID 1461; note: % is set by controls: 0 for no effect and ±100 for the full control effect; nearly all actives have a fitted effect of over 50% in size
KAT2A inh – GCN5L2 (KAT2A) acetyltransferase inhibition | GCN5L2 HAT assay, ThioGlo1 CoA-SH fluorescence | 390,000 compounds, 0.21% hits | Potency, µM (top dose mostly 58.9 µM), for inactives: top-dose activity change, negative = inhibition, usual class: inhibitors | Q92830; note: % is set by controls: 0 for no effect and ±100 for the full control effect
Target sequence (Q92830 whole entry, looked up): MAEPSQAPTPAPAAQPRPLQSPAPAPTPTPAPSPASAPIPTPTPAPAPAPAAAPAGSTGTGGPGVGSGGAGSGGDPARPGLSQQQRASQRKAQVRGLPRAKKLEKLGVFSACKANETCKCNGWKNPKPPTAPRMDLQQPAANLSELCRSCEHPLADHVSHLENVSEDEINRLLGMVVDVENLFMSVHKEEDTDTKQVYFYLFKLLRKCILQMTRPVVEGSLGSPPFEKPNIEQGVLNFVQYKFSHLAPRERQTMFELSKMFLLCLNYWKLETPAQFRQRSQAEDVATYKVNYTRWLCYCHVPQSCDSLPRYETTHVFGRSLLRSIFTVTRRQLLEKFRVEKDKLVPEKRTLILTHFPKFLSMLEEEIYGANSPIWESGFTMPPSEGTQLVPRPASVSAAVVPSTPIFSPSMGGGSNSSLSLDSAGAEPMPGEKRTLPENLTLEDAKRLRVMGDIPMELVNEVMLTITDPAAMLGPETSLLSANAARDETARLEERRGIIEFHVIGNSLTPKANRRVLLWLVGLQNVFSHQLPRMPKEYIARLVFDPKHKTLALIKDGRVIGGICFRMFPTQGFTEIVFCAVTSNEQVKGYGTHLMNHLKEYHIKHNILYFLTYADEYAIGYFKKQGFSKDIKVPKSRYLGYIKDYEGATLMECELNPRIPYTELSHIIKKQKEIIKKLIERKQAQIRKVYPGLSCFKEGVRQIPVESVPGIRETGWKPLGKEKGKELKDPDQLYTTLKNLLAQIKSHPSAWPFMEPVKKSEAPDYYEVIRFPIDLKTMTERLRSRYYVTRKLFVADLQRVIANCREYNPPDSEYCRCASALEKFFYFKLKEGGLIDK
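ThioGlo1-coupled HAT assay: 20nM GCN5L2, 70uM acetyl-CoA, 75uM H3(1-25) peptide, pH 7.5. Fluorescence read at 340/540nm at start and after 20 min at room temperature.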
The depositor's hits bear a star; ? = inconclusive; · = no result shown; ! = a repeat was not active; [ ] = remark or other dose. Unless noted, calls come from the whole dose curve; as a rule, active = well fitted curve in the direction sought with a large enough effect; inconclusive = small, poorly fitted or top-dose-only effect, or another doubt; inactive = no such curve, though single readings can be large; an effect the other way counts as inactive or inconclusive. Potency is the fitted concentration of half-maximal effect.

SMILES | IMPase Li inh | Sfp PPTase inh | JMJD2E inh | Epigenetic reg | NPSR antag | KAT2A inh
Cc1ccc(/C=c2/sc3nnc(-c4ccccc4Cl)n3c2=O)o1 | 6%[38.3 µM] | 13µM* | -1% | 0% | -27%[46.1 µM] | ?
COc1ccc(SCC(Cc2ccccc2)N2CCN(CCc3ccccc3)CCC2=O)cc1 (stereo unspecified) | · | -26% | · | · | · | ·
COC(=O)C/C=C/[C@@H](C)[C@H](OC)c1c(Br)ccc2c1OCO2 | 17% | 9% | 6% | 0% | · | ·
C/C(=C\c1ccc(C)o1)C(=O)c1c(C)cc(C)[nH]c1=O | 6% | 32µM* | -2% | -4% | 25% | -22%
CC(C)(C)c1ccc(CN2N=Nc3ccccc3S2(=O)=O)cc1 | 25%[38.3 µM] | 2.8µM* | -28% | 1% | 10µM* | ?
Cc1cccc(N2CCN(C(=S)c3ccc([N+](=O)[O-])cc3)CC2)c1 | 23% | 25µM* | -1% | 6% | -4% | -17%
C=C(C(=O)C(C)(C)O)C(O)c1ccc([N+](=O)[O-])cc1 (stereo unspecified) | 12% | -24% | -7% | -1% | · | ·
O=C(CSc1ccccc1F)NC(=O)NCc1ccco1 | 0% | 45µM* | -6% | 3% | 4% | ?
O=C(O)C1OC(Oc2cc3oc(-c4ccccc4)cc(=O)c3c(O)c2O)C(O)C(O)C1O (stereo unspecified) | ? | 8.9µM* | 2% | 0% | -6% | -11%
CCOC(=O)C1CCN(Cc2cn3c(-c4ccc(OC)cc4)nnc3s2)CC1 | · | · | · | 0% | · | -8%
CCOC(=O)NC1(Nc2ccc(Cl)cn2)Oc2ccccc2O1 | 10%[38.3 µM] | 32µM* | 25µM* | 0% | -2%[46.1 µM] | 0%
Cc1cc(C)n(CCC(=O)N/N=C/c2c(O)ccc3ccccc23)n1 | · | ? | 0.2µM* | 1% | -16% | -27%
Cc1ccc(CNC(=O)[C@H]2C[C@@H]2[C@H](NP(=O)(c2ccccc2)c2ccccc2)c2ccccc2)o1 | 14% | 35µM* | -3% | 3% | -18% | 0%
O=C(CNC(=O)c1ccncc1)N/N=C/c1cc(Br)ccc1O | -5% | 20% | -2% | -1% | 14% | -1%
CCOC(=O)c1cc(-c2ccco2)nn1-c1ccc(C)cc1 | 13% | ? | -13% | -2% | -12% | -13%
Oc1ccc(/C=N/N2CCCCC2)cc1O | · | 50µM* | · | · | · | -28%
N#Cc1nc(-c2cccs2)oc1NCCCN1CCOCC1 | -5%[38.3 µM] | 10% | ? | 4% | 3%[46.1 µM] | 35µM*
Cc1coc2c1c(C)cc1oc(=O)c(CC(=O)NCc3ccc(Cl)cc3)c(C)c12 | · | · | · | -3% | · | -8%
CN(C)CCCN1C(=O)c2cccc3c(Br)ccc(c23)C1=O | -6% | -18% | ? | ? | -29% | -3%
NC(N)=NCCC[C@H](N)C(=O)NCC(=O)N[C@@H](CC(=O)O)C(=O)N[C@@H](CO)C(=O)O | · | 0% | · | · | · | -12%
O=C(c1cccnc1)N1CCN(Cc2ccccc2Br)CC1 | 30%[38.3 µM] | 50µM* | ? | -4% | -9%[46.1 µM] | 0%
Cc1ncc(CO)c(/C=N/NC(=O)c2cc(O)c(O)c(O)c2)c1O | 16% | 20µM* | 13µM* | 0% | -26% | -17%
N#CCCn1c(=O)c(-c2cccs2)nc2cnc(N3CCOCC3)nc21 | -4% | 29% | · | · | · | -10%
CC(=O)C1=C(O)C(=O)N(Cc2ccco2)C1c1ccccc1 (stereo unspecified) | -16%[38.3 µM] | 56µM* | -10% | 2% | -10%[46.1 µM] | -7%
Cc1ccc2[nH]c(C)cc(=S)c2c1 | ? | ? | ? | 1% | -7% | -7%
SMILES | IMPase Li inh | Sfp PPTase inh | JMJD2E inh | Epigenetic reg | NPSR antag | KAT2A inh
Cc1n[nH]c(=O)nc1N/N=C/c1ccco1 | 7% | 40µM* | -19% | -1% | -2% | -12%
CC1(C(=O)O)CC(C)(C(=O)O)CC(C)(C(=O)O)C1 (stereo unspecified) | 15%[38.3 µM] | 8% | 1% | -2% | -3%[46.1 µM] | -4%
Clc1ccc(/C=N/Nc2nn[nH]n2)cc1 | 7% | -18% | 17% | -1% | -10%[46.1 µM] | -3%
N#C/C(=C/c1ccc(C(=O)O)cc1)C(=O)NCc1ccccc1 | 1% | 18µM* | -4% | 0% | -16%[46.1 µM] | -9%
COc1ccc(COc2ccsc2C(=O)Nc2ccc(Cl)c(Cl)c2)cc1 | 5%[38.3 µM] | 56µM* | ? | -1% | -3%[46.1 µM] | -12%
Nc1c(C(=O)c2ccccc2)sc2nsc(SCCN3CCOCC3)c12 | · | 50µM* | -2% | ? | ? | -5%
CC(=O)Nc1ccc(N=Nc2c(C)[nH]n(C(N)=S)c2=O)cc1 | 31% | 40µM* | -4% | 0% | -41% | -10%
O=C(/C=C/c1ccco1)Nc1ccccc1C(=O)Nc1cccc(C(=O)O)c1 | · | ? | ? | 1% | 10% | -2%
COc1ccccc1OCC(=O)Nc1cc2c(cc1C(=O)O)OCCCO2 | · | 79µM* | · | · | · | -4%
COc1cc(/C=N/Nc2nnc3c(n2)[nH]c2ccccc23)ccc1O | 8% | 56µM* | -21% | 0% | 12% | 0%
Cc1cc(C)nc(SCC(=O)OCC(=O)Nc2nc3ccccc3s2)n1 | -10% | -25% | -7% | -1% | 16% | -4%
CCCCCC[C@@H]([C@@H](C)O)n1cnc2c(N)ncnc21 | -6% | 5% | 13µM*! | 0% | -1%[46.1 µM] | 5%
O=C(c1ccccc1)c1ccc2nc(-c3ccco3)c(-c3ccco3)nc2c1 | 22% | 7.1µM* | ? | 1% | -60% | ?
Cc1nnc(S(=O)(=O)c2ccc(N=Nc3c(N)nc(N)nc3N)cc2)s1 | -3% | · | · | · | · | ·
CCC(C)C(NC(=O)OC(C)(C)C)C(=O)NC1COC2CC(n3ccc(=O)[nH]c3=O)OC12 (stereo unspecified) | · | 10% | · | · | · | ·
CCCN(C(=O)c1nn(-c2ccc(OC)cc2)c(=O)c2c1c1ccccc1n2C)c1ccc(CC)cc1 | · | · | · | 0% | · | -7%
CC(C)CO/N=C1/C[C@@H](O)[C@@H](O)[C@@H]2[C@@H]3C(=O)N(Cc4ccc5c(c4)OCO5)C(=O)[C@H]3CC[C@H]12 | · | 13% | · | 0%[10.1 µM] | · | ·
O=C(Nc1cccc(C(=O)OCc2cc(=O)n3nc(C4CC4)sc3n2)c1)c1cccc(Cl)c1 | · | · | · | 16µM* | · | -1%
CCOC(=O)C1CCN(C(c2ccccn2)c2c(C)[nH]c3ccccc23)CC1 (stereo unspecified) | 3%[38.3 µM] | ? | ? | 7% | -23%[46.1 µM] | -3%
CCN1CCN(CC(=O)Nc2c(OC)cccc2OC)CC1 | · | 79µM* | · | · | · | 10%
COc1cc(OC)c2c(=O)c(-c3ccccc3)coc2c1 | 1% | ? | ? | -2% | · | -16%
O=C(NC(=S)NNC(=O)[C@H]1C[C@@H]1c1ccccc1)c1cccc(F)c1 | · | 32µM* | -9% | 2% | 6% | -8%
